Assay [1] is described as follows: qHTS assay to identify small molecule agonists of H2AX - cell viability counter screen (AID 1224847; calls by dose curve; note: nearly all actives have a fitted effect of over 30% in size; note: potency is the fitted concentration of half-maximal effect). Put shortly:
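After overnight plating of 1000 CHO-K1 cells per well, a 15-concentration compound series was applied for 3 hr at 37C. Luminescence from CellTiter-Glo, read following 30 min at room temperature, reflected cell viability.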
In general terms: In qHTS, concentration-response curves come from the screen itself.

The nature of assay [2]: qHTS assay to identify small molecule antagonists of the estrogen related receptor (ERR) signaling pathway from Tox21 library (AID 1224848). Note: nearly all actives have a fitted effect of over 50% in size. Put shortly:
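Screening used an ERR reporter line supplied by NTP, exposed for 18 h at 37 C to library compounds delivered in DMSO. Signal was luciferase luminescence developed with ONE-Glo at room temperature for 30 min.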

Assay [3] in a line: qHTS assay to identify small molecule agonists of the estrogen related receptor (ERR) signaling pathway from Tox21 library (AID 1224849; calls by dose curve; note: nearly all actives have a fitted effect of over 15% in size). The note with it: ERR reporter cell line, ONE-Glo luciferase, 18 h. A digest of the protocol:
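ERR cells, 6 h pre-incubation 37 C/5% CO2; cpd in DMSO pinned; 18 h 37 C; ONE-Glo added, 30 min RT; luminescence read. Agonist mode, qHTS.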

Assay [4] can be described thus: qHTS RealTime-Glo MT Cell Viability Assay in HepG2 cells - 24 hour (AID 1224867). Note: nearly all actives have a fitted effect of over 50% in size. A digest of the protocol: (§1)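 Real-time, nonlytic viability: 600 HepG2 cells/well mixed with NanoLuc enzyme plus prosubstrate; 5 h settle, compound (DMSO) added by pintool; luminescence monitored over 40 h at 37 C.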
Assay [5] is described as follows: qHTS RealTime-Glo MT Cell Viability Assay in HEK293 cells - 32 hour (AID 1224868). Note: top concentration of the series differs between compounds; nearly all actives have a fitted effect of over 50% in size. A digest of the protocol:
(§2)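 Cells + reagent dispensed (600 cells/well, HEK293) → 5 h at 37 C/5% CO2 → 23 nL compound in DMSO pinned → 40 h at 37 C → luminescence read at 0, 8, 16, 24, 32, 40 h.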

The nature of assay [6]: A CellTox Green Cytotoxicity Assay to monitor cytotoxicity in HEK293 cells - 0 hour (AID 1224869). Note: nearly all actives have a fitted effect of over 50% in size. A digest of the protocol:
(§3)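 Nonlytic real-time cytotoxicity: HEK293 + CellTox Green reagent plated, 5 h preincubation, pintool compound addition (23 nL in DMSO), 37 C for 40 h, fluorescence measured at successive time points.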

Assay [7] can be described thus: qHTS RealTime-Glo MT Cell Viability Assay in HepG2 cells - 40 hour (AID 1224870). Note: nearly all actives have a fitted effect of over 50% in size. Put shortly:
(§4)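 HepG2 cells mixed with RealTime-Glo MT reagents (NanoLuc plus cell-permeant prosubstrate) were seeded at 600 cells/well, incubated 5 h at 37 C/5% CO2, then pinned with compounds in DMSO; nonlytic luminescence tracked viability during 40 h treatment.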

Assay [8] is described as follows: A CellTox Green Cytotoxicity Assay to monitor cytotoxicity in HEK293 cells - 40 hour (AID 1224871). Note: nearly all actives have a fitted effect of over 45% in size. A digest of the protocol: as §3
A short description of assay [9]: qHTS RealTime-Glo MT Cell Viability Assay in HEK293 cells - 16 hour (AID 1224872). A digest of the protocol: as §2
The nature of assay [10]: qHTS RealTime-Glo MT Cell Viability Assay in HepG2 cells - 8 hour (AID 1224873). Note: nearly all actives have a fitted effect of over 55% in size. Put shortly:
as §4

The nature of assay [11]: qHTS RealTime-Glo MT Cell Viability Assay in HEK293 cells - 40 hour (AID 1224874). Note: nearly all actives have a fitted effect of over 50% in size. As to conditions: RealTime-Glo luminescence; max response: stronger effect = lower value. A digest of the protocol:
(§5)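 Cells were seeded together with NanoLuc luciferase and a prosubstrate that viable cells reduce to a luciferase substrate. After a 5 h incubation at 37 C/5% CO2, compounds were added and luminescence was measured repeatedly during 40 h of treatment.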

A short description of assay [12]: A CellTox Green Cytotoxicity Assay to monitor cytotoxicity in HEK293 cells - 24 hour (AID 1224875). Note: nearly all actives have a fitted effect of over 45% in size. A digest of the protocol:
as §3

A short description of assay [13]: A CellTox Green Cytotoxicity Assay to monitor cytotoxicity in HepG2 cells - 16 hour (AID 1224876). Note: nearly all actives have a fitted effect of over 45% in size. Note: potency is the fitted concentration of half-maximal effect. Put shortly: (§6)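 Read-out is fluorescence of a cyanine dye excluded from live cells that stains DNA of dead HepG2 cells, with signal proportional to cytotoxicity. Plates were read at 0, 8, 16, 24, 32 and 40 h after compound addition.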
Assay [14] is described as follows: qHTS RealTime-Glo MT Cell Viability Assay in HepG2 cells - 32 hour (AID 1224877). Note: nearly all actives have a fitted effect of over 55% in size. Put shortly:
as §1

Assay [15] can be described thus: A CellTox Green Cytotoxicity Assay to monitor cytotoxicity in HepG2 cells - 24 hour (AID 1224878). Note: nearly all actives have a fitted effect of over 45% in size. Note: potency is the fitted concentration of half-maximal effect. Put shortly:
as §6

Assay [16] can be described thus: A CellTox Green Cytotoxicity Assay to monitor cytotoxicity in HepG2 cells - 40 hour (AID 1224879). Note: nearly all actives have a fitted effect of over 40% in size. Note: potency is the fitted concentration of half-maximal effect. Put shortly:
as §6

Assay [17] can be described thus: qHTS RealTime-Glo MT Cell Viability Assay in HEK293 cells - 0 hour (AID 1224880). Put shortly: as §5
Assay [18] in a line: A CellTox Green Cytotoxicity Assay to monitor cytotoxicity in HEK293 cells - 32 hour (AID 1224881). Note: nearly all actives have a fitted effect of over 40% in size. A digest of the protocol: as §3
A short description of assay [19]: A CellTox Green Cytotoxicity Assay to monitor cytotoxicity in HepG2 cells - 0 hour (AID 1224882). Note: nearly all actives have a fitted effect of over 35% in size. A digest of the protocol:
as §6

A short description of assay [20]: A CellTox Green Cytotoxicity Assay to monitor cytotoxicity in HepG2 cells - 32 hour (AID 1224883). Note: nearly all actives have a fitted effect of over 50% in size. Note: potency is the fitted concentration of half-maximal effect. Put shortly:
as §6

From PubChem BioAssay (Tox21) come the findings set out here.

SMILES strings stand for the structures. Several values for one entry are separate records, joined by “and”; a condition that tells them apart may be missing. Identical values can stand only once. Results filed as inconclusive are left out. More than one record can exist for a structure, and the calls need not agree. Activity calls are given as the source filed them. Unless noted, calls come from the whole dose curve; as a rule, active = well fitted curve in the direction sought with a large enough effect in the repeat runs; inconclusive = weak or mixed curves; inactive = no such curve, though single readings can be large; an effect the other way counts as inactive or inconclusive.
% is set by controls: 0 for no effect and ±100 for the full control effect.

For `N[C@@H](Cc1cc(I)c(Oc2cc(I)c(O)c(I)c2)c(I)c1)C(=O)O`, the Potency result in assay [1], in [2], in assay [5], in assay [8], in assay [9] and in assay [12] was “inactive” each time. In addition, the Potency entry in [13], in assay [15], in assay [16], in assay [17], in assay [18] and in assay [20] was “inactive” throughout. Moreover, the activity change, positive = activation in [3] (at 42.5 µM (top of the series)) is -1.09% (inactive) and 0.396% (inactive). The call in [4], in [6], in assay [7], in [10], in [14] and in assay [19] was inactive. Also, in [11], the max response is 12.3% (inactive) and 0.808% (inactive).
On to `O=C(O)CCCC[C@@H]1SC[C@@H]2NC(=O)N[C@@H]21`, for which the Potency result in assay [1], in [2], in assay [5], in [8], in [9] and in assay [12] was “inactive” in each case. For the same molecule, the Potency entry in assay [13], in [15], in assay [16], in assay [17], in assay [18] and in [20] was “inactive” throughout. Further, the figures for the activity change, positive = activation in assay [3] (at 42.5 µM (top of the series)) and in [3] (at 92.4 µM (top of the series)) were 7.51% (inactive) and 9.85% (inactive), respectively. Besides, the result in assay [4], in assay [6], in [7], in assay [10], in assay [14] and in assay [19] was inactive. Also, the max response in [11] was 6.98% (inactive) and 0.709% (inactive).
Consider `CCC(O)OC(O)CC` (stereo not drawn), for which the Potency entry in assay [1], in assay [2], in [8], in [9], in [12] and in assay [13] was “inactive” in each case. The Potency entry in [15], in [16], in [17], in assay [18] and in [20] was “inactive” throughout. Further, in assay [3] (at 92.4 µM (top of the series)), the activity change, positive = activation is 4% (inactive) and 3.85% (inactive). Further, the outcome in [4], in assay [6], in assay [7], in assay [10], in assay [14] and in [19] was inactive. The max response in [11] is 5.86% (inactive) and 8.63% (inactive).
Take `CC[C@H](C)C(=O)O[C@H]1C[C@@H](C)C=C2C=C[C@H](C)[C@H](CC[C@@H]3C[C@@H](O)CC(=O)O3)[C@H]21`: the Potency in [1] was 115 µM (active) and inactive; in assay [13], 49.6 µM (active) and inactive and 16.9 µM (active); in assay [15] it was 24.9 µM (active) and 10.7 µM (active); in [16], 7.01 µM (active) and 21.8 µM (active) and 9.52 µM (active); in assay [20], 11.1 µM (active) and 17.3 µM (active) and 9.52 µM (active). Moreover, the Potency entry in [2], in [5], in assay [8], in [9], in assay [12] and in [17] was “inactive” throughout. In addition, the Potency result in assay [18] is “inactive”. Further, the activity change, positive = activation in [3] (at 42.5 µM (top of the series)) was 14.3% (active); in assay [3] (at 92.4 µM (top of the series)) it was -46.9% (active) and 27.5% (active). The result in assay [4], in assay [6], in assay [7], in assay [10], in assay [14] and in assay [19] was inactive. In addition, in [11], the max response was -8.74% (inactive) and -19.2% (inactive).
On to `OC[C@H]1O[C@@](CO)(O[C@H]2O[C@H](CO)[C@@H](O)[C@H](O)[C@H]2O)[C@@H](O)[C@@H]1O`, for which the Potency entry in [1], in assay [2], in assay [8], in assay [12], in assay [13] and in assay [15] was “inactive” each time. The Potency entry in [16], in assay [18] and in assay [20] was “inactive” in each case. Moreover, the activity change, positive = activation in [3] (at 92.4 µM (top of the series)) was 6.61% (inactive) and 1.2% (inactive). The result in assay [6] and in assay [19] was inactive.
Turning to `CSCCC=O`, the Potency entry in assay [1], in assay [2], in assay [5], in [8], in assay [9] and in assay [12] was “inactive” in each case. Besides, the Potency entry in assay [13], in [15], in assay [16], in assay [17], in assay [18] and in assay [20] was “inactive” throughout. Further, the activity change, positive = activation in [3] (at 92.4 µM (top of the series)) is 9.1% (inactive) and 4.08% (inactive). For the same molecule, the outcome in assay [4], in assay [6], in assay [7], in assay [10], in assay [14] and in assay [19] was inactive. Besides, the max response in assay [11] was 4.41% (inactive) and 31% (inactive).
